KDM5B inh: Primary screen for KDM5B Histone Demethylases FDH-coupled qHTS. Lysine-specific demethylase 5B (Homo sapiens), Q9UGL1. KDM5B demethylase, FDH-coupled NADH fluorescence (FDH is formaldehyde dehydrogenase). Potency, µM (highest dose often 57.7 µM), most hits filed as inhibitors. 220,000 tested, 2.6% active; active = well fitted inhibition curve with a large enough effect; note: 0% is about no effect; nearly all actives have a fitted effect of over 70% in size
Target sequence (Q9UGL1 whole entry, looked up): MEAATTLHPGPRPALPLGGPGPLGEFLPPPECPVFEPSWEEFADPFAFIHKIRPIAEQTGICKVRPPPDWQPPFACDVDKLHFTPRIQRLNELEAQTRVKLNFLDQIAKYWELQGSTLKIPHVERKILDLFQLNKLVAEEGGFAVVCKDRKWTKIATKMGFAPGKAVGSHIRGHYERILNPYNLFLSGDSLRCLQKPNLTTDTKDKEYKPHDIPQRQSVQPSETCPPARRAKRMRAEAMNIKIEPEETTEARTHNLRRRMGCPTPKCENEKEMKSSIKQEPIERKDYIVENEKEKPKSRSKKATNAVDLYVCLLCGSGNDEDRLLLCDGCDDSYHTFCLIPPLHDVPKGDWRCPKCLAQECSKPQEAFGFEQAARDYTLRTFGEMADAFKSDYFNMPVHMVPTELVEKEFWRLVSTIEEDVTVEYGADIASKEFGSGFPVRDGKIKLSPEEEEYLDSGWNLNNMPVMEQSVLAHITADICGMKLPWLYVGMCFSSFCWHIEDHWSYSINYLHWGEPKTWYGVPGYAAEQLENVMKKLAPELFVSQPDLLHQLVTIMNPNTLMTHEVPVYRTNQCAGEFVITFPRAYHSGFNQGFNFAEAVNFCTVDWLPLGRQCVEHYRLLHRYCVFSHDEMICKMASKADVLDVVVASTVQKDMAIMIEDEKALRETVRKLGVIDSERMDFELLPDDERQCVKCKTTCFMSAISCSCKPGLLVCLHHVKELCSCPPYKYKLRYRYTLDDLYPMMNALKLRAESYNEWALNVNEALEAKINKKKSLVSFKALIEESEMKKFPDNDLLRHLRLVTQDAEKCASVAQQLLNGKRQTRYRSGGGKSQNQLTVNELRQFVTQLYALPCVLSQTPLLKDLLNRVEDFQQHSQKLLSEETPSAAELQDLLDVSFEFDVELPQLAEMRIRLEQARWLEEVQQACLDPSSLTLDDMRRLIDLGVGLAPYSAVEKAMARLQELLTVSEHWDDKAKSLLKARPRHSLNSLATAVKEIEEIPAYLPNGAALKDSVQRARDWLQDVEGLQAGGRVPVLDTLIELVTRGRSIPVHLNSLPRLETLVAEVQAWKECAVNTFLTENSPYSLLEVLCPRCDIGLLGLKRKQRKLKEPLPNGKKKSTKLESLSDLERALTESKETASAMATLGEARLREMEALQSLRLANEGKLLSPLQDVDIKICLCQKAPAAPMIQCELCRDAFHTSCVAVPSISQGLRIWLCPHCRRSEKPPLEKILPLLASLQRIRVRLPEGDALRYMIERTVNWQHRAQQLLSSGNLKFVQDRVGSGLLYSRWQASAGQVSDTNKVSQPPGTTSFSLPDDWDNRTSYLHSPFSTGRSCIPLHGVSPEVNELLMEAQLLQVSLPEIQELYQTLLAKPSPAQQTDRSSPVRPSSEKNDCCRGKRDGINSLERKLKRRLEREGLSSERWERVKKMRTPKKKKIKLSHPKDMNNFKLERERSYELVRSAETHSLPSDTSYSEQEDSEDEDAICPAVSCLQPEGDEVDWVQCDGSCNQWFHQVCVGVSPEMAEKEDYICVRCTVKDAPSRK
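Here, H3K4me3 peptide (12.5 µM in substrate mix) is demethylated by KDM5BΔAP, 200 nM final, after 10 min compound exposure. Formaldehyde product is coupled through FDH (0.25 U/mL in mix) to NADH fluorescence; 30-min ΔRFU feeds dose-response curves.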
Starred values were filed as active, the others as inactive; i = inactive. The sample as a whole holds a higher share of hits than the screen did. Potency is the fitted concentration of half-maximal effect.

SMILES	KDM5B inh
COc1ccc(CC(=O)N2CCc3nc(-c4cccnc4)[nH]c3C2)cc1	i
COc1cccc(-c2c(NC(=O)c3cccc([N+](=O)[O-])c3)oc3ccc(Cl)cc3c2=O)c1	i
Cc1nc(CN2CC3(CCN(C)C3)c3cc(C(=O)Nc4ccc(F)cc4)ccc32)cs1 (stereo not drawn)	25.1µM*
Cc1cn2nc(C(=O)Nc3ccc(N(C)C)cc3)cc2c(N2CCCC2)n1	i
Cc1ccc(-c2cn3c(n2)N(C(=O)c2sc(C)nc2C)CCC3)cc1	i
CCc1noc(-c2cccn3c(CNC(=O)c4cc(Cl)ccc4F)nnc23)n1	28.2µM*
CONC(=O)C(C)c1ccc2cc(OC)ccc2c1 (stereo not drawn)	i
Cc1ccccc1CC(=O)N1CCC[C@H]1c1nc(-c2ccc(F)cc2)no1	i
CN(C)CC(=O)N1CCC2(C1)CN(C)c1ccc(C(=O)NCc3cccs3)cc12 (stereo not drawn)	39.8µM*
CC(=O)Nc1nc2c(C)cc(NS(=O)(=O)c3ccc(F)cc3)cc2s1	i
CCc1ccc2nc(C)cc(C(=O)OCC(=O)c3cccc([N+](=O)[O-])c3)c2c1	i
CC(=O)Nc1c(-c2ccc(C)cc2)c(C)nn1-c1ccc(C(=O)NCc2ccco2)cc1	i
Cc1cnc(C(=O)N2CCC(N3C(=O)C4(CCCC4)C3c3ccccc3)CC2)cn1 (stereo not drawn)	i
Cc1nnc(-c2cc(-c3cccnc3)ccn2)n1CCN1CCOCC1	i
COc1cccc(CN2CCC3(CC2)COc2ccccc2C(=O)N3)c1	i
Cc1ccc2nc(/C=C/c3ccc([N+](=O)[O-])cc3)ccc2c1	i
COc1cccc(S(=O)(=O)N2CCn3c(nnc3-c3ccncc3)C2)c1	i
O=C(NCCSC1CCCC1)c1cccs1	i
CC(C)(C)CC(=O)Nc1nc2c(s1)C(=O)CC(C)(C)C2	i
O=C(c1ccnc2[nH]ccc12)N1CCOCC1	126µM*
CCc1cccc(NC(=O)CC2(C(=O)O)CCCCC2)c1	i
O=C(Nc1ccccc1)c1cnc2c(c1)N([S+](=O)([O-])c1cccnc1)CCC2	i
CC[C@@]1(O)CCN(C(=O)c2ccc(OC)c(N3CCOCC3)c2)C[C@H]1O	i
O=C(Nc1ccccc1)O[C@@H]1CO[C@H]2[C@@H]1OC[C@@H]2n1nnnc1-c1ccc2c(c1)OCCO2	i
COCCCNC(=O)c1c(-c2ccccc2)c(-c2ccccc2)nn(C)c1=O	i
SMILES	KDM5B inh
c1ccc(-c2csc3ncnc(NCc4ccccn4)c23)cc1	i
O=C(/C=C/c1ccc(SC(F)(F)F)cc1)c1ccc(O)c(CCCl)c1	i
CC(C)CNCc1ccc(-c2ccccc2)o1	i
CCCCOc1ccc(-c2csc(-c3nc(-c4ccc(F)cc4)cs3)n2)cc1	i
Cc1ccccc1-c1nc2scc(CCNC(=O)C(=O)Nc3cc(F)ccc3F)n2n1	i
CCc1ccc(S(=O)(=O)N[C@@H](C)C(=O)NCc2cscn2)cc1	i
O=C(c1ccccc1Cl)N1CCN(C(=O)c2nnn3c2COC(c2ccccc2)C3)CC1 (stereo not drawn)	i
CCCCC(=O)n1nc(-c2ccc(Cl)cc2)nc1N	i
Cc1ccnn1CCC(=O)Nc1nn(C)c2cccc(N3CCOCC3)c12	28.2µM*
COC(=O)CNC(=O)c1nc2sccn2c1Br	i
Fc1ccccc1-c1cc2c(cn1)CN(Cc1cccnc1)CCN2	31.6µM*
Cn1c(=O)c2c(nc(NCc3ccc4c(c3)OCO4)n2C)n(C)c1=O	i
COC(=O)CNC(=O)C1CCc2nnc(CNC(=O)Nc3cccnc3)n21 (stereo not drawn)	i
O=C(NCC1CC1)C1(CCO)CCN(Cc2ccccc2)C1 (stereo not drawn)	i
O=C(Nc1ccccc1)Nc1ccc(=O)n2c1[C@@H]1C[C@@H](CN(C(=O)Nc3ccc(F)cc3)C1)C2	i
CCc1ccc2c(c1)-c1ccccc1S(=O)(=O)N2CC(=O)Nc1ccccc1C(F)(F)F	i
O=C(NCCc1nc(-c2cccnc2)no1)C1CC2(CCNCC2)CN1 (stereo not drawn)	i
CCCc1cc(C(=O)N[C@H]2CCOC[C@H]2C2CCOCC2)cs1	i
CC(C)c1noc(-c2cccn3c(CNC(=O)c4ccc(F)c(F)c4)nnc23)n1	11.2µM*
COc1nc2ccccc2nc1CCC(=O)N[C@H]1COC[C@H]1Cc1cc(C)no1	28.2µM*
Cc1ccc(NC(=O)N2C[C@H](c3nc(-c4cccnc4)no3)[C@@H](C)C2)cc1	i
COc1cc(OC)cc(C(=O)N2CCC(n3cc(-c4nc(-c5ccccc5)no4)nn3)C2)c1 (stereo not drawn)	i
CN(C)CCNC(=O)c1cccc2c1CCN2C(=O)Nc1ccccc1	i
CC1CCCN(C(=O)Cn2ccn3nc(-c4ccc(F)cc4)c(CO)c3c2=O)C1 (stereo not drawn)	i
CC(C)c1noc(-c2cccn3c(CNC(=O)Cc4ccc(F)cc4)nnc23)n1	14.1µM*
SMILES	KDM5B inh
O=C(O)CCC(=O)N[C@H]1CCN2C(=O)c3cc(-c4ccccc4)ccc3NC(=O)[C@H]12	i
O=C(c1ccoc1)N1CCC(Oc2cccnc2)C1 (stereo not drawn)	i
O=C(Nc1cccc2ccccc12)O[C@@H]1CO[C@H]2[C@@H]1OC[C@@H]2Nc1nccc(-c2cccc(F)c2)n1	i
Cc1cnc(C)c(-c2cc(O)c3c(c2)CN(C(=O)c2ccncn2)CCO3)n1	25.1µM*
CN(Cc1ccccc1)C(=O)c1nc2ccccn2c1CNCCOc1cccnc1	i
CCOc1ccc2c(n1)CCN(C(=O)COc1ccccc1)C2	i
Fc1ccc(-c2nnc3ccc(NCCc4ccccc4)nn23)nc1	i
COc1cccc(C(=O)Nc2cnc3ccccc3c2)c1	i
CN(C)C[C@@H]1CN(c2ncccn2)C[C@H]1NC(=O)c1cccc(F)c1	20µM*
CS(=O)(=O)N1CCC(C2CCN(C(=O)NCc3ccco3)C2)CC1 (stereo not drawn)	i
O=C(CN1C(=O)NC(c2ccc(Cl)cc2)C2=C1COC2=O)Nc1ccc(F)c(Cl)c1 (stereo not drawn)	i
N#Cc1ccc(C(=O)N2Cc3[nH]cnc3C[C@H]2c2nc(-c3ccc4c(c3)OCO4)no2)cc1	i
Cn1ncc(N2CCOC(CCNc3nc4ccccc4s3)C2)cc1=O (stereo not drawn)	i
CCN(Cc1ccc(OC)c(F)c1)C(C)c1nnc(-c2ccc(F)cc2)o1 (stereo not drawn)	i
CCN(Cc1ccncc1)C(=O)CCC[C@@H]1[C@H]2CCCN3CCC[C@@H](CN1Cc1cccnc1)[C@@H]23	28.2µM*
O=S(=O)(c1ccc(C(F)(F)F)cc1)N1CCCN(c2ccc(C(F)(F)F)cn2)CC1	i
CSc1nnc(-c2ccccc2NC(=O)c2cccc(S(=O)(=O)N3CCCCC3)c2)o1	i
O=C(c1ccccc1)N1CC2(CCCCN2CC2CC2)Cc2ccccc21 (stereo not drawn)	i
Cc1ccc(-c2cc(N3CCC(CNC(=O)c4ccc[nH]c4=O)CC3)n[nH]2)cc1	i
CCn1nccc1C(=O)N1CCC2(CC1)CCC(O)(CN(C)C)CC2	20µM*
O=C(Nc1ccc(F)cc1)c1cccn2nccc12	i
CN(CCO)C(=O)COc1cc(O)c2c(=O)cc(-c3ccccc3)oc2c1	i
O=C(Nc1c(-c2ccccc2)nc2ccccn12)c1cccc(F)c1	i
COCCn1c(SCc2ccc3c(c2)OCO3)nnc1-c1ccc(Cl)cc1	i
Cc1cnc(C(=O)NCC2Cn3cccc3C(=O)N2C)cn1 (stereo not drawn)	i

Source: PubChem BioAssay (National Center for Advancing Translational Sciences (NCATS))
